In one test the test system is PRKX.
Broadly, the Kd is the free concentration of one partner at which half of the binding sites on the other are occupied at equilibrium, for simple one-to-one binding. Compound `Cc1ccc(NC(=O)Nc2cccc(Cl)c2)cc1-c1ccc(C(=O)Nc2ccncc2)cc1` [GSK1398468] registered a dissociation constant (Kd) of 7400 nM.

Take `CCn1c(-c2ccccn2)nc2cnccc21` [SB-736398]: the Kd is above 10000 nM.

The compound `CC1=C(C(=O)Nc2cc3cn[nH]c3cc2F)C(c2ccc(C(F)(F)F)cc2)CC(=O)N1` (stereo not shown) [GSK429286] yielded a Kd of 350 nM.

A further test has as its system RAF1.
Compound `Cc1cccc(-c2nc(-c3ccc(S(C)(=O)=O)cc3)sc2-c2ccnc(NCCc3ccccc3)c2)c1` returned a Kd of 150 nM.

`Cl.O=C(Nc1cccc(-c2nn3ncccc3c2-c2ccnc(Nc3cccnc3)n2)c1)c1c(F)cccc1F` [GSK312879] came in with a Kd of 430 nM.

The compound `COC(=O)c1c(-c2ccccc2)c2cc(C(=O)O)ccc2c(=O)n1Cc1ccccc1` showed an equilibrium dissociation constant (Kd) of 170 nM.

Compound `Cc1ccc(NC(=O)Nc2cccc(Cl)c2)cc1-c1ccc(C(=O)Nc2ccncc2)cc1` [GSK1398468] displayed a dissociation constant Kd of 180 nM.

In the case of `Cc1ccc(NC(=O)Nc2cc(C(C)(C)C)nn2-c2ccccc2)cc1` [GSK1014915], binding was characterised by a dissociation constant (Kd) of 270 nM.

As for `CN(C)CCN(C)C(=O)c1cc(-c2ccncc2)c(-c2ccc(Cl)c(O)c2)o1.Cl.Cl` [SB-710397], the Kd was 650 nM.

`COC(=O)c1c(-c2ccccc2)c2cc(OC)ccc2c(=O)n1Cc1ccccc1` returned a dissociation constant Kd of 390 nM. Compared with the last compound, the Kd is about 1.7-fold lower.

Consider `Cc1cccc(-c2nc(C)cc(Nc3ccncc3)n2)n1` [GSK257997], for which the equilibrium dissociation constant (Kd) was above 10000 nM.

As to `CC(=O)Nc1nc2cnc(Nc3cc(NC(=O)c4cccc(CCC#N)c4)ccc3C)nc2s1`, the dissociation constant Kd is above 10000 nM.

Another test has as its system RIOK2.
For the compound `Clc1cc(Cl)cc(Nc2ccnc(Nc3cc(Cl)cc(Cl)c3)n2)c1` [GSK175726], the dissociation constant Kd was determined as 150 nM.

In turn, `Cc1cc(-c2ccc3c(c2)CC[C@@H](N[C@@H](C)c2ccccc2)C3)cnc1N.Cl` [GW412617] gave a Kd of 650 nM. This Kd lies about 4.3-fold higher than the previous one.

As for `O=S(=O)(c1ccc(-c2ccnc3[nH]ccc23)cc1)N1CCCC1` [GSK846226], the Kd was 960 nM.

In another test the test system is RIOK3.
As for `Cc1ccc(C(=O)Nc2ccc(Nc3ccnc4cc(-c5ccccn5)ccc34)cc2O)cc1.Cl` [GW440146], the dissociation constant (Kd) is above 10000 nM.

`O=S(=O)(c1ccc(-c2ccnc3[nH]ccc23)cc1)N1CCCC1` [GSK846226] showed a Kd of 540 nM.

Regarding `COc1cccc(-c2cc(-c3c[nH]nc3-c3ccccn3)ccn2)c1` [GW680338], the Kd is 9600 nM.

In turn, `COc1cc2ncn(-c3cc(OCC4CCCO4)c(C(N)=O)s3)c2cc1OC` (stereo not shown) [GSK204607] registered a Kd of 670 nM.

In the next test the test system is ROCK1.
For `O=S(=O)(c1ccc(-c2ccnc3[nH]ccc23)cc1)N1CCCC1` [GSK846226], the affinity, expressed as Kd, was 330 nM. In other words, the sub-micromolar range.

`CC1=C(C(=O)Nc2cc3cn[nH]c3cc2F)C(c2ccc(C(F)(F)F)cc2)CC(=O)N1` (stereo not shown) [GSK429286] had a Kd of 2.7 nM.

`CSc1nn2c(=O)cc(N3CCOCC3)nc2n1Cc1cccc(C(F)(F)F)c1C` [GSK2363608] came in with a dissociation constant (Kd) of 46 nM.

In the next test the test system is ROCK2.
As for `O=S(=O)(c1ccc(-c2ccnc3[nH]ccc23)cc1)N1CCCC1` [GSK846226], the affinity, expressed as Kd, was 350 nM.

As to `CC1=C(C(=O)Nc2cc3cn[nH]c3cc2F)C(c2ccc(C(F)(F)F)cc2)CC(=O)N1` (stereo not shown) [GSK429286], the Kd was 2.7 nM.

In turn, `CSc1nn2c(=O)cc(N3CCOCC3)nc2n1Cc1cccc(C(F)(F)F)c1C` [GSK2363608] had a dissociation constant (Kd) of 82 nM.

The test system of another test is T1, RSK4(Kin.Dom.2-C-terminal).
T1 construct: gene RPS6KA6
`Fc1cc(Cl)ccc1Nc1ccnc2cc(I)ccc12` [GW551191]: the dissociation constant Kd was determined as 730 nM.

`CS(=O)(=O)c1ccc(-c2c(-c3ncn[nH]3)sc(N3CCOCC3)c2C#N)cc1` displayed a dissociation constant (Kd) above 10000 nM.

As to `Fc1cc(Cl)ccc1Nc1ccnc2cc(-c3ccc(CN4CCCCC4)o3)ccc12` [GW560116], binding was characterised by a dissociation constant (Kd) of 670 nM.

A further test has as its system SLK.
On to `Cc1ccccc1-n1cnc2c(N)ncnc21` [SKF-97510], for which the dissociation constant (Kd) is above 10000 nM.

The compound `CN(C)CCN(C)C(=O)c1cc(-c2ccncc2)c(-c2ccc(Cl)c(O)c2)o1.Cl.Cl` [SB-710397] displayed an equilibrium dissociation constant (Kd) of 3600 nM.

In the case of `COc1cc2ncn(-c3cc(OCC4CCCO4)c(C(N)=O)s3)c2cc1OC` (stereo not shown) [GSK204607], the dissociation constant (Kd) is above 10000 nM.
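Further: kd values determined as follow-up on hits from a single-replicate KINOMEscan panel screen.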
